From PubChem
Rows were chosen to be rich in hits. Some 2.9% of all compounds tested hit in one or more screens of this group.
ABCB6 inh 2: ABCB6 transporter inhibitors, primary screen, K562-ABCB6 cells, flow cytometry, MLPCN library. ATP-binding cassette sub-family B member 6 (Homo sapiens), Q9NP58. K562-ABCB6 porphyrin accumulation, 1 h; stronger effect = lower value. fluorescence ratio to DMSO, % at 10 µM. hit rate 0.19% among 360,000. AID 602162, 2011;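 active = fluorescence ratio to DMSO below 75%, the collection mean minus 3 SD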;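 also: signal is porphyrin accumulated inside mitochondria; 100% equals median channel fluorescence of DMSO control wells; lower ratio means ABCB6 inhibition with less porphyrin fluorescence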
MEKK2mut PB1 HTS: MEK5 binding signal on mutant MEKK2 PB1, primary screen, biochemical, multiplex bead flow cytometry, Alexa488-MEK5. hit rate 0.35% among 290,000. AID 1530, 2009. Alexa488-MEK5 binding to MEKK2 mutant. percent response, % at 10 µM; in the data active = percent response above about 24%, passing the limit was not always enough
CRFR2-BP ag: agonists of CRF-BP/CRF-R2 complex, primary screen, cell-based, HEK293, calcium dye fluorescence, uHTS. calcium dye fluorescence (FLIPR); percent of saturating CRF peptide response. activation, % at 13.2 µM. hit rate 0.46% among 350,000;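 active = activation of at least 50%, plus an integration ratio under a set limit after plate pattern correction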;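 also: plate controls were neutral control wells without compound for no effect and CRF at EC100 for full effect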
MEKK2wt PB1 HTS: modulators of MEK5 binding to wildtype MEKK2, primary screen, biochemical, multiplex bead flow cytometry, Alexa488-MEK5 | Mitogen-activated protein kinase kinase kinase 2 (Homo sapiens), Q9Y2U5 | hit rate 1.1% among 290,000 | Alexa488-MEK5 binding to MEKK2 WT; actives lie on both sides | binding response (% of control), % at 10 µM; in the data active = binding response below about 67% or above about 130%
CRFBP-R2 block: antagonists of CRF-BP/CRF-R2 complex, primary screen, cell-based, HEK293, calcium dye fluorescence, uHTS; CRF-induced calcium fluorescence; inhibition, % at 11.8 µM; hit rate 0.59% among 350,000;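 active = inhibition of the ligand-induced calcium signal above about 50% at the single tested concentration, limit read from the data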
MEKK3 PB1 HTS: modulators of MEKK3-MEK5 PB1 binding, primary screen, biochemical, wildtype MEKK3, multiplex bead flow cytometry, Alexa488-MEK5 | binding response (% of control), % at 10 µM | hit rate 1.4% among 290,000 | Mitogen-activated protein kinase kinase kinase 3 (Homo sapiens), Q99759 | bead-based flow cytometry, Alexa488-MEK5 binding to MEKK3; actives lie on both sides; 0 = blocked by unlabeled MEK5, 100 = vehicle;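 active = binding response more than 3 SD above or below the average of its plate-row segment, actives on both sides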;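 also: Alexa488 bead fluorescence after subtracting the streptavidin-only scavenger bead signal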
Target sequence (Q99759 whole entry, looked up): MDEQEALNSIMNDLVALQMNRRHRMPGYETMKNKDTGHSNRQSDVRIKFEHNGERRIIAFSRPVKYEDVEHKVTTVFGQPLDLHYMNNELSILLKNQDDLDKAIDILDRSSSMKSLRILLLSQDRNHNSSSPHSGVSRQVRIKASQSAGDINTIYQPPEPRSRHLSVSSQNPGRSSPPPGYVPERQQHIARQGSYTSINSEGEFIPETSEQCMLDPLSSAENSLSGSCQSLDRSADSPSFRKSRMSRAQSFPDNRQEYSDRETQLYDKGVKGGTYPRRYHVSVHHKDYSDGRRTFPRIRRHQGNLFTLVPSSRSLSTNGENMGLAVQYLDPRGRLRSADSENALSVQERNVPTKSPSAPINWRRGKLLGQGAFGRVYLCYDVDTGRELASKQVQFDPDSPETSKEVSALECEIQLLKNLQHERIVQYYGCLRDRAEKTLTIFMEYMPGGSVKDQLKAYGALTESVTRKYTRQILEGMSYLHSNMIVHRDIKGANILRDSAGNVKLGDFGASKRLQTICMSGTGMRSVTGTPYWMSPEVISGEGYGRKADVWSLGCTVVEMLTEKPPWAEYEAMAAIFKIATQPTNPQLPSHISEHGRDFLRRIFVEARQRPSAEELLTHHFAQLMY
MEKK2wt confirm: modulators of MEK5 binding to wildtype MEKK2, confirmation, biochemical, single concentration, multiplex bead flow cytometry; binding response (% of control), % at 10 µM; Alexa488-MEK5 binding to MEKK2 WT; actives lie on both sides; shares compounds with MEKK3 PB1 HTS; AID 1892, 2009; hit rate 2.4% among 5,900; in the data active = binding response below about 16% or above about 210%; inactive = in between
MEKK2mut confirm: mutant MEKK2 PB1-MEK5 binding signal retest – biochemical, single concentration, multiplex bead flow cytometry, confirmation | Alexa488-MEK5 binding to MEKK2 mutant | percent response, % at 10 µM | shares compounds with MEKK3 PB1 HTS | hit rate 2% among 5,900; in the data active = percent response mostly above about 71%, no sharp cut-off; inactive = mostly below about 38%;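 also: higher means compound restores mutant binding toward wildtype level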
MEKK3-MEK5 inh: MEKK3 wild-type PB1 binding to MEK5, inhibitors, confirmation, biochemical, bead multiplex flow cytometry, single concentration, wildtype; shares compounds with MEKK3 PB1 HTS; Alexa488-MEK5 binding to MEKK3; stronger effect = lower value; binding response (% of control), % at 10 µM; hit rate 1.8% among 5,900;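 active = binding response below 72% of control, or above a set upper limit, though filed actives all read lower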;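 also: 100% = DMSO only wells and 0% = binding blocked by excess unlabeled MEK5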
An asterisk follows results filed as active; [ ] = another dose, or the depositor's remark.

For Cc1ccc(N(C(=O)CCC(=O)Nc2cc(C)on2)C(C(=O)NC2CCCC2)c2ccccc2)cc1 (stereo not given) the results were ABCB6 inh 2 96.0, MEKK2mut PB1 HTS -5.0, CRFR2-BP ag 0.6, MEKK2wt PB1 HTS 98.0, CRFBP-R2 block 3.9 and MEKK3 PB1 HTS 102.0.
For O=C(/C(=C/c1ccc(Cl)cc1)c1nc2ccccc2[nH]1)c1cccs1 the results were ABCB6 inh 2 109.0, MEKK2mut PB1 HTS -1.0, CRFR2-BP ag 21.7, MEKK2wt PB1 HTS 96.0, CRFBP-R2 block -6.4 and MEKK3 PB1 HTS 91.0.
For Cc1ccc(C2=NN(CC(=O)NCc3ccccn3)C(=O)CC2)cc1 the results were ABCB6 inh 2 101.0, MEKK2mut PB1 HTS 1.0, CRFR2-BP ag -0.3, MEKK2wt PB1 HTS 111.0, CRFBP-R2 block 24.8 and MEKK3 PB1 HTS 127.0.
Screening CC1(C)Cc2nc(N3CCCC3)c(C#N)cc2CO1 returned ABCB6 inh 2 93.0, MEKK2mut PB1 HTS 2.0, CRFR2-BP ag -1.6, MEKK2wt PB1 HTS 117.0, CRFBP-R2 block 16.1, MEKK3 PB1 HTS 129.0*, MEKK2wt confirm 99.0, MEKK2mut confirm -7.0 and MEKK3-MEK5 inh 101.0.
O=C(COC(=O)COc1ccc(Cl)cc1Cl)Nc1cccnc1Cl was read as ABCB6 inh 2 96.0, MEKK2mut PB1 HTS -1.0, CRFR2-BP ag -1.7, MEKK2wt PB1 HTS 105.0, CRFBP-R2 block 33.3, MEKK3 PB1 HTS 137.0*, MEKK2wt confirm 103.0, MEKK2mut confirm 2.0 and MEKK3-MEK5 inh 102.0.
`COc1ccc2ccccc2c1/C=N/NC(=S)Nc1cc(S(=O)(=O)N2CCOCC2)ccc1N1CCOCC1` gave ABCB6 inh 2 98.0, MEKK2mut PB1 HTS 1.0, CRFR2-BP ag 0.3, MEKK2wt PB1 HTS 104.0, CRFBP-R2 block -0.7, MEKK3 PB1 HTS 133.0*, MEKK2wt confirm 93.0, MEKK2mut confirm -2.0 and MEKK3-MEK5 inh 100.0.
Screening COc1cc(/C=C/CNC[C@H]2O[C@@H](n3ccc(=O)[nH]c3=O)[C@H](O)[C@@H]2O)ccc1O returned ABCB6 inh 2 102.0, CRFR2-BP ag -1.4 and CRFBP-R2 block -0.7.
CCN1C(=O)[C@@H]2[C@@H](c3ccc(-c4ccc(F)cc4)cc3)N3CCCC[C@@]3(C(=O)OC)[C@@H]2C1=O was read as ABCB6 inh 2 97.0, CRFR2-BP ag 0.7 and CRFBP-R2 block -1.3.
`CC1CN(CCCCOc2ccc(C(C)C)cc2)CC(C)O1` (stereo not given) gave ABCB6 inh 2 98.0, MEKK2mut PB1 HTS -15.0, CRFR2-BP ag 1.1, MEKK2wt PB1 HTS 2.0*[inhibitor], CRFBP-R2 block -5.8, MEKK3 PB1 HTS 2.0*[inhibitor], MEKK2wt confirm 104.0, MEKK2mut confirm 4.0 and MEKK3-MEK5 inh 103.0.
Screening CCN(CC)CCNC(=O)c1cc(-c2ccc(Br)s2)nc2ccccc12 returned ABCB6 inh 2 96.0, MEKK2mut PB1 HTS 43.0*, CRFR2-BP ag -0.1, MEKK2wt PB1 HTS 141.0*, CRFBP-R2 block -8.0, MEKK3 PB1 HTS 100.0, MEKK2wt confirm 156.0, MEKK2mut confirm 34.0 and MEKK3-MEK5 inh 107.0.
For O=C(Cc1ccc(NC(=O)C2CCCN(C(=O)C3CCC3)C2)cc1)Nc1ccc(C(=O)N2CCOCC2)cc1 (stereo not given) the results were ABCB6 inh 2 102.0, CRFR2-BP ag -0.6 and CRFBP-R2 block -14.8.
`Cc1cc2cc(CNC(=O)Nc3ccccc3)ccc2n1C` gave ABCB6 inh 2 138.0, MEKK2mut PB1 HTS 4.0, CRFR2-BP ag 0.9, MEKK2wt PB1 HTS -4.0*[inhibitor], CRFBP-R2 block 2.9, MEKK3 PB1 HTS 87.0, MEKK2wt confirm 92.0, MEKK2mut confirm 3.0 and MEKK3-MEK5 inh 95.0.
Screening CCCCNS(=O)(=O)c1ccc2nc(SCC(=O)c3ccccc3OC)[nH]c2c1 returned ABCB6 inh 2 93.0, MEKK2mut PB1 HTS -39.0, CRFR2-BP ag -0.7, MEKK2wt PB1 HTS 66.0, CRFBP-R2 block -64.4, MEKK3 PB1 HTS 75.0*[inhibitor], MEKK2wt confirm 105.0, MEKK2mut confirm 4.0 and MEKK3-MEK5 inh 109.0.
Screening Cc1cc(S(N)(=O)=O)c(N)c(S(N)(=O)=O)c1 returned ABCB6 inh 2 100.0, MEKK2mut PB1 HTS 11.0, CRFR2-BP ag 1.2, MEKK2wt PB1 HTS 95.0, CRFBP-R2 block 0.7 and MEKK3 PB1 HTS 98.0.
Screening Cc1cc2nnc(SCCCCN3C(=O)c4ccccc4C3=O)n2c2ccccc12 returned MEKK2mut PB1 HTS 3.0, MEKK2wt PB1 HTS 101.0 and MEKK3 PB1 HTS 100.0.
Cc1cccc(N2CCN(C(=O)CN3C(=O)C4CC=CCC4C3=O)CC2)c1C (stereo not given) was read as ABCB6 inh 2 87.0, MEKK2mut PB1 HTS -2.0, CRFR2-BP ag -1.4, MEKK2wt PB1 HTS 85.0, CRFBP-R2 block 18.4, MEKK3 PB1 HTS 67.0*[inhibitor], MEKK2wt confirm 96.0, MEKK2mut confirm 4.0 and MEKK3-MEK5 inh 101.0.
Screening Cc1ccc(NC(=O)CCC(=O)N2CCN(S(=O)(=O)c3ccc(C)cc3)CC2)cc1 returned ABCB6 inh 2 99.0, CRFR2-BP ag -0.7 and CRFBP-R2 block -0.2.
Screening CCCc1c(C)nc2ccccc2c1SCCC#N returned ABCB6 inh 2 99.0, MEKK2mut PB1 HTS 0.0, CRFR2-BP ag 0.5, MEKK2wt PB1 HTS 93.0, CRFBP-R2 block -0.4, MEKK3 PB1 HTS 60.0*[inhibitor], MEKK2wt confirm 95.0, MEKK2mut confirm 0.0 and MEKK3-MEK5 inh 98.0.
Screening O=C1C(=O)N(CCCO)C(c2ccc(Br)cc2)/C1=C(\O)c1ccc(Br)cc1 (stereo not given) returned ABCB6 inh 2 97.0, MEKK2mut PB1 HTS 28.0*, CRFR2-BP ag -0.2, MEKK2wt PB1 HTS 113.0, CRFBP-R2 block 0.8, MEKK3 PB1 HTS 111.0, MEKK2wt confirm 94.0, MEKK2mut confirm -3.0 and MEKK3-MEK5 inh 100.0.
